High-throughput results deposited in PubChem BioAssay by National Center for Advancing Translational Sciences (NCATS).
This is a sample that favours compounds with a hit; in the whole collection about 5.7% have one here.
KB-3-1 cytotox: kills parental KB-3-1 adenocarcinoma cells; AID 1347075; KB-3-1 viability, CellTiter-Glo ATP luminescence, 72 h; Potency, µM (highest dose often 46.1 µM), hits mostly cytotoxic; 1.4% of 400,000 active; also: nearly all actives have a fitted effect of over 60% in size
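Cytotoxicity in the drug-sensitive parental line KB-3-1 was scored as loss of CellTiter-Glo luminescence following 72 h incubation with compound. Values come from curve fitting of normalized concentration-response data.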
HT1080 IDH1KD tx: HT-1080 IDH1 knockdown cell toxicity (counter line); HT-1080 IDH1 knockdown viability, ATP luminescence, 48 h; Potency, µM (doses to about 46.1 µM), for the others: at the top dose activity, negative = toxicity, usual class: cytotoxic; 2% of 360,000 active; AID 686971;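 also: 0% = DMSO wells and -100% = cell-free medium wells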
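In this qHTS, HT-1080 cells depleted of IDH1 are exposed for 48 h at 37 °C to compound titrations. Toxicity is scored from CellTiter-Glo luminescence, with DMSO as full viability and medium alone as none.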
KB-V1 cytotox: KB-V1 MDR subline cytotoxicity; KB-V1 MDR cells viability, CellTiter-Glo, 72 h; Potency, µM (highest dose often 46.1 µM), usual class: cytotoxic; 3.4% of 400,000 active; also: nearly all actives have a fitted effect of over 60% in size
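Potencies derive from concentration-effect curves fitted to normalized luminescence (CellTiter-Glo) of KB-V1 cells treated for 72 h at 37 degrees C in phenol-red-free DMEM containing 10% FBS.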
HT1080-NT tox: kills 2HG-producing HT-1080-NT fibrosarcoma cells. 1.6% of 360,000 active. AID 686970. Potency, µM (top dose mostly 46.1 µM), for the others: top-dose activity, negative = less viability, most hits filed as cytotoxic. HT-1080-NT fibrosarcoma viability, CellTiter-Glo ATP luminescence, 48 h;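 also: NT is the 2HG producing partner of a matched IDH1 knockdown line; 0% = DMSO-treated cells and -100% = media-only wells without cells; nearly all actives have a fitted effect of over 55% in size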
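Fibrosarcoma NT cells, 750 per well in 5% FBS RPMI, were exposed to compound for 48 hours. Viability: CellTiter-Glo luminescence.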
Starred values were filed as active, the others as inactive; i = inactive; ? = inconclusive; · = no result shown. Calls follow the shape of the dose curve; as a rule, active = well fitted curve in the direction sought with a large enough effect; inconclusive = small, poorly fitted or top-dose-only effect, or another doubt; inactive = no such curve, though single readings can be large; an effect the other way counts as inactive or inconclusive. Unless noted, % is scaled to controls: 0 for no effect and ±100 for the full control effect; potency is read from the fitted curve at half-maximal effect.

SMILES	KB-3-1 cytotox	HT1080 IDH1KD tx	KB-V1 cytotox	HT1080-NT tox
O=C(NNc1ccccc1)C(=O)NNS(=O)(=O)c1ccc([N+](=O)[O-])cc1	?	5.8µM*	i	2.06µM*
O=C(CN1CCN(Cc2ccccc2Cl)CC1)N=Nc1c(O)[nH]c2ccccc12	i	-11.2%	14.6µM*	0.0%
C=C[C@@H]1c2cc(C)ccc2N(S(=O)(=O)c2ccc(C)cc2)[C@H](c2ccc(C(=O)OC)cc2)C1(C#N)C#N	i	·	i	·
COC(=O)c1sccc1NC(=O)c1cc(-c2cccc(C)c2)nc2ccccc12	?	7.9%	i	1.0%
CC(=O)Nc1ccc(/C=C(\C#N)C(=O)NC2CCCCC2C)cc1 (stereo unspecified)	i	-12.0%	?	-4.2%
CC(=O)Nc1ccc(NC(=O)CSc2ncc(C(=O)Nc3ccccc3)c(=O)n2C)cc1	?	14.6µM*	i	?
COc1cc(C2NCC(c3ccc(Cl)cc3Cl)c3c2[nH]c2ccccc32)cc(OC)c1OC (stereo unspecified)	18.4µM*	14.6µM*	?	18.4µM*
CN1CCN(C2=Cc3ccc(Cl)cc3Sc3ccc(F)cc32)CC1	i	?	?	?
O=C(Nc1ccc(N2CCCCCC2)cc1)c1ccccc1Cl	?	8.2µM*	?	11.6µM*
COc1ccc(CCNC(=O)c2ccccc2OCc2c(C)noc2C)cc1	i	-7.9%	5.8µM*	-2.2%
Cc1ccc2c(=O)cc(C(=O)Nc3ccc(S(=O)(=O)N4CCC(C)CC4)cc3)oc2c1C	i	·	i	·
Cc1cc(C)c2cccnc2c1O	i	·	i	·
Cc1ccc(C(=O)Nc2ccc(Cl)cc2C(F)(F)F)c(Cl)c1	i	20.9%	i	27.6%
O=[N+]([O-])c1cccnc1S(=O)(=O)c1ccccc1	?	18.4µM*	?	11.6µM*
CCc1cccc(NC(=O)COC(=O)c2ccccc2OCc2ccccc2Br)c1	i	·	i	·
O=C(NNC1=C(C(=O)C(F)(F)F)CCC1)c1ccccc1O	?	?	i	23.1µM*
COC(=O)Cn1cc(/C=C/c2cc[n+](C)cc2)c2ccccc21	i	6.2%	?	1.7%
CN(C)c1cc[n+](CC(=O)Nc2ccc(OC(F)F)cc2)cc1	4.11µM*	?	i	-20.4%
CN(Cc1ccccc1)C(=O)c1ccc2c(c1)N(Cc1ccc(Cl)cc1)C(=O)c1ccccc1S2=O (stereo unspecified)	16.4µM*	·	?	·
O=C(NCC(c1cccnc1)N1CCc2ccccc2C1)c1ccc(F)c(F)c1 (stereo unspecified)	i	·	i	·
CC(O)(c1ccccc1)[N+]1(CC(=O)c2ccccc2)C=CC=C1 (stereo unspecified)	i	·	i	·
CCCCNc1nc2sc3c(c2c(=O)n1-c1cccc(Cl)c1)CCN(C)C3	i	-20.7%	i	-17.0%
CC(C)CCN(Cc1ccco1)C(=O)c1cc2c(Cl)nc3ccccc3c2s1	i	·	?	·
COc1ccc(NC(=O)/C(C#N)=C\C=C\c2ccco2)cc1	7.31µM*	20.6µM*	10.3µM*	?
CCN(CC(=O)Nc1ccccc1OC)C(=O)C1CCCC1	i	1.6%	13µM*	10.0%
SMILES	KB-3-1 cytotox	HT1080 IDH1KD tx	KB-V1 cytotox	HT1080-NT tox
O=C(Nc1nc(-c2ccccc2)cs1)C1CCCCN1S(=O)(=O)c1ccc(Cl)cc1 (stereo unspecified)	?	?	13µM*	?
NC(CS)C(=O)O (stereo unspecified)	?	·	i	·
COc1cc(/C=C/C(=O)c2ccc(C)cc2)ccc1OCC#N	?	20.6µM*	14.6µM*	?
Cc1ccc(/C=N/NC(=O)c2ccc(Br)o2)s1	i	-4.5%	i	-6.1%
Cc1nn(-c2ccccc2)c(OC(=O)c2ccccc2Br)c1S(=O)(=O)c1ccccc1	i	·	i	·
Cc1ccc(CNC(=O)c2cc(=O)c3cc(C)cc(C)c3o2)cc1	i	·	i	·
c1ccc(-c2n[nH]c(-c3ccccn3)n2)cc1	i	5.8µM*	?	8.2µM*
C/C(=N\Nc1nc(C)cc(-c2ccccc2)n1)c1ccc(C)o1	i	-9.8%	?	-0.1%
Nc1ccc2c(c1)COc1ccccc1O2	i	-10.4%	18.4µM*	-13.1%
CCc1noc(C)c1C(=O)N1CC(C)OC(C)C1 (stereo unspecified)	i	0.0%	i	-0.4%
CCOC(=O)[C@]12CCC=C1N(Cc1cccc3ccccc13)C(=O)[C@H](CC(=O)NCCC(C)C)C2	?	?	16.4µM*	?
CCn1c(SCC(=O)Nc2nc(-c3ccccc3)cs2)nnc1-c1ccccc1	i	?	18.4µM*	?
COCCCNC(=O)COc1ccc(S(=O)(=O)NCc2ccccc2)cc1Cl	i	1.5%	20.6µM*	5.3%
COc1cc(C)cc(OC)c1OCC(=O)Nc1cc(C)on1	i	-1.4%	20.6µM*	-2.0%
CNc1nc(-c2ccccn2)nnc1-c1ccccc1	?	?	i	?
COc1cccc2c1C(CO)N1C(C#N)C3CC(C(=O)O)C(C1C2)N3C (stereo unspecified)	0.0259µM*	?	0.206µM*	-9.4%
CCOc1ccc2c(c1)-c1c(ssc1=S)C(C)(C)N2C(=O)c1ccco1	?	5.17µM*	?	4.61µM*
Cc1ccc(Cl)cc1N(Cc1ccc(C(=O)NCc2cccnc2)cc1)S(=O)(=O)c1ccccc1	i	14.4%	14.6µM*	20.1%
CCCN(CCC)CCCNC(=S)Nc1ccc2nc(N3CCN(C)CC3)cc(C)c2c1	i	-26.2%	i	0.5%
C/C(=N\NC(=O)c1ccccc1NC(=O)c1ccc(Cl)cc1)c1ccncc1	1.46µM*	1.3µM*	1.3µM*	0.517µM*
COc1c(Cl)cc(C(=O)Nc2ccccc2-c2ccccc2)cc1Cl	20.6µM*	8.3%	14.6µM*	-0.2%
CC(=O)N1c2ccccc2Oc2cc3ccccc3cc21	i	-6.5%	i	-7.6%
Cc1ccc(NC(=O)Cn2cc3c(n2)CCCCC3)cc1	i	·	i	·
CC(C)N=C(N)N=C(N)Nc1ccc(Cl)cc1	i	?	i	?
N#Cc1nc(Nc2cc(F)cc(F)c2)c2ncn(CCCO)c2n1	?	·	i	·
O=S(=O)(Nc1nc2ccccc2nc1N1CCN(c2ccccc2F)CC1)c1ccc(Cl)cc1	11.2µM*	-17.0%	?	-8.2%
O=C(Nc1cccc(Nc2ccccc2)c1)c1cnn2c1NC(=C1CC1)C=C2C(F)F	i	·	i	·
CCOC(=O)C1=C[C@@H](C(C)(C)C)N(S(=O)(=O)c2ccc(C)cc2)[C@H]1c1cccc(Cl)c1	?	18.4µM*	i	?
